# Assay outcomes (PubChem)
# In the library only some 1.4% were active in any assay of this set; here they are far more common.
# Mtb MenB inh = inhibitors of Mycobacterium tuberculosis MenB enzyme. P9WNP5. inhibition, % (no concentration beside the values). MenB enzyme assay, absorbance read-out. actives 0.43% (n = 100,000); in the data active = inhibition above about 21%, passing the limit was not always enough
# Target sequence (P9WNP5 whole entry, looked up): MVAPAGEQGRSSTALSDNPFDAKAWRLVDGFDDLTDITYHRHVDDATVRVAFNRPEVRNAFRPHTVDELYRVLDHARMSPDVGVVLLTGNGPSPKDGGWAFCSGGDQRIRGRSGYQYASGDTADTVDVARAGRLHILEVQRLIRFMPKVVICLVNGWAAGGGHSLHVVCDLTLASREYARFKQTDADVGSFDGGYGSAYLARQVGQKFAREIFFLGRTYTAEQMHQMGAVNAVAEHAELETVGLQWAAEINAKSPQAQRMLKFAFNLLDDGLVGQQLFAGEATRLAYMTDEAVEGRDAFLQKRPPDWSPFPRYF
# PV pol inh = inhibitors of poliovirus RNA polymerase binding and polymerization; % elongation, % (compound at 16.7 µg/mL); poliovirus polymerase elongation, fluorescence polarization; active compounds read low; actives 0.66% (n = 150,000); AID 588519; P03300; in the data active = % elongation below about 90%
# Mtb MbtI inh = MbtI salicylate synthase inhibition; P9WFX0; inhibition, % (no concentration beside the values); purified MbtI enzyme, fluorescence intensity read-out; actives 0.89% (n = 100,000); in the data active = inhibition mostly above about 56%, no sharp cut-off; inactive = mostly below about 77%
# AID504770 = E. coli YBA685 growth inhibition, screen for V. cholerae RctB inhibitors; actives 0.27% (n = 130,000); E. coli YBA685 rctB-dependent plasmid, OD600 growth, 3 h; active compounds read low; z-score (no concentration beside the values); AID 504770; in the data active = z-score below about -2, passing the limit was not always enough
# A number is an active result; 0 = inactive; - = no result given.
SMILES,Mtb MenB inh,PV pol inh,Mtb MbtI inh,AID504770
CC(C)Cc1ccc([C@H](C)C(=O)O)cc1,0,0,-,-
CCc1nnc(Cn2nnc3c(=O)[nH]c(C(=O)Nc4ccc(C)cc4)nc32)s1,0,86,0,0
O=C(CSc1nnc(SCC(=O)N2CCCC2)s1)N1CCCC1,0,0,91.5,0
CCO/C(C)=N\Oc1cc(=O)oc2ccccc12,0,0,0,0
CC(C)Cc1ccc(CC(=O)O)cc1,0,80.0,0,0
CC1=NN(c2ccccc2)C(=O)C1C(=O)O (centres undefined),0,0,0,0
CC1(C(=O)Nc2cccc(Br)c2)CC(=O)N=C2C=CC=CN21 (centres undefined),0,0,-,0
CCn1c(O)c(N=NC(C)=O)c2ccccc21,0,0,0,0
Cc1sc2nc3n(c(=O)c2c1-c1ccccc1)CCC3,0,76.0,0,0
Cc1cc(N)c(N)cc1C,0,0,0,0
Cc1cccc(NC(=O)CN(CC2CCCO2)C(=O)c2cc(-c3ccco3)nc3ccccc23)c1C (centres undefined),0,1.0,0,0
NC1=CC(=O)c2ccccc2C1=O,0,88,0,-2.4
CCOC(=O)c1c(Sc2ccccc2)cnn1C(=O)c1ccc(C(F)(F)F)cc1,0,0,0,0
CC1=NCCN1S(=O)(=O)c1c(C(C)C)cc(C(C)C)cc1C(C)C,0,0,-,0
NN=C(c1ccccc1)c1ccccc1,0,0,0,0
Cc1cc(-n2sc3ccccc3c2=O)c2ccccc2n1,0,0,0,0
CN(Cc1nc2ccccc2c(=O)[nH]1)C(=O)COc1ccc2c(c1)CCC2,0,55.0,0,0
Cc1ccc(C)n1-c1n[nH]c(=S)s1,0,0,0,0
COC(=O)c1c(-c2cccs2)csc1NC(=O)COc1c(C)ccc(C)c1C,-,62,-,-
CSc1ncc2c(n1)-c1ccccc1N(C)S2(=O)=O,0,0,0,0
Cn1cc(S(=O)(=O)Nc2ccc(Oc3c(Cl)cccc3Cl)nc2)cn1,0,0,0,0
CN1C(=O)NC(=O)/C(=C\C=C\c2ccccc2)C1=O,0,0,84,0
O=C(O)CC(CP(c1ccccc1)c1ccccc1)C(=O)O (centres undefined),0,0,0,0
Cc1[nH]c(-c2ccc(F)cc2)cc1C(=O)N1CCCCC1,0,0,0,0
CCCCCCCc1c(C#N)c(N)[nH]c(=S)c1C#N,0,69.0,97.0,0
SMILES,Mtb MenB inh,PV pol inh,Mtb MbtI inh,AID504770
Cc1ccc(C(=O)Nc2ccccc2C)cc1,0,0,0,0
O=C(Cc1ccc(-c2ccccc2)cc1)NCCS(=O)(=O)N1CCN(c2ccc(F)cc2)CC1,-,0,-,-
COc1cccc(/C=[N+](/C)[O-])c1OCc1ccccc1,-,-,-,0
CN(C)c1ccc(NC(=O)Nc2ccc(OC(F)(F)F)cc2)cc1,-,-,-,0
O=C1C=CC(=O)N1c1ccccc1F,0,0,99.8,-4.65
CS(=O)(=O)CS(=O)(=O)NNc1ncc(C(F)(F)F)cc1Cl,0,0,57.4,0
Cc1nn(CCC(N)=S)c2nc(-c3ccccc3)ccc12,0,73.0,0,0
Cn1c(C2CC2)n[nH]c1=S,0,0,0,0
CCn1cc(C(=O)O)c(=O)c2cc(F)c(N3CCNC(C)C3)c(F)c21 (centres undefined),0,0,0,-3.6
CNS(=O)(=O)c1cccc(C(=O)OCC(=O)N(C)c2ccccc2)c1,0,0,0,0
CCC(=O)Nc1cccc2cccnc12,0,0,0,0
N#C/C(=C(/O)C1CC1)c1nc2ccccc2s1,-,0,92,0
O=C(NCC(c1ccc2c(c1)OCO2)N1CCOCC1)C(=O)Nc1ccccc1 (centres undefined),-,0,-,-
